Reference: ChEMBL document CHEMBL1961873, “Compounds: GSK PKIS; Assays: Nanosyn kinase panel” (2012)

Experiments:
[1] = biological target: Casein kinase I isoform gamma-2 (Homo sapiens) (UniProt P78368); details: at 1 µM
[2] = biological target: Casein kinase I isoform gamma-3 (Homo sapiens) (UniProt Q9Y6M4); details: at 0.1 µM
[3] = biological target: Casein kinase I isoform gamma-3 (Homo sapiens) (UniProt Q9Y6M4); details: at 1 µM
[4] = biological target: Cyclin-dependent kinase 1 (Homo sapiens) (UniProt P06493); details: at 0.1 µM
[5] = biological target: Cyclin-dependent kinase 1 (Homo sapiens) (UniProt P06493); details: at 1 µM
[6] = biological target: Cyclin-dependent kinase 2 (Homo sapiens) (UniProt P24941); details: at 0.1 µM
[7] = biological target: Cyclin-dependent kinase 2 (Homo sapiens) (UniProt P24941); details: at 1 µM
[8] = biological target: Cyclin-dependent kinase 2 (Homo sapiens) (UniProt P24941); details: at 0.1 µM; remark: listed apart in the source
[9] = biological target: Cyclin-dependent kinase 2 (Homo sapiens) (UniProt P24941); details: at 1 µM; remark: listed apart in the source
[10] = biological target: CDK3/Cyclin E (Homo sapiens) (UniProt P24864+Q00526); details: at 0.1 µM;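 further: reported percentages are mean inhibition values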
Chain of CDK3/Cyclin E (Homo sapiens) (P24864 whole entry, looked up): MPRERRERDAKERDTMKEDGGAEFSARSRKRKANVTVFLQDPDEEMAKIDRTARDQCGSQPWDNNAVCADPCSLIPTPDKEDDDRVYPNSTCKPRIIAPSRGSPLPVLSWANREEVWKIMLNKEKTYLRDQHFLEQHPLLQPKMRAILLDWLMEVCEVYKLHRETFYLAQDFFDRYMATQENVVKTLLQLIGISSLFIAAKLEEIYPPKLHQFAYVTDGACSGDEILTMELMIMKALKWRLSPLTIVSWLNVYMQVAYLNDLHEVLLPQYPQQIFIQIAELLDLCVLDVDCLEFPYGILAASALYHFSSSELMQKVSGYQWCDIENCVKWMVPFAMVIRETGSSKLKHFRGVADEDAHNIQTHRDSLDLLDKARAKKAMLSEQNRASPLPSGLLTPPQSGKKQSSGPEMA
Chain of CDK3/Cyclin E (Homo sapiens) (Q00526 whole entry, looked up): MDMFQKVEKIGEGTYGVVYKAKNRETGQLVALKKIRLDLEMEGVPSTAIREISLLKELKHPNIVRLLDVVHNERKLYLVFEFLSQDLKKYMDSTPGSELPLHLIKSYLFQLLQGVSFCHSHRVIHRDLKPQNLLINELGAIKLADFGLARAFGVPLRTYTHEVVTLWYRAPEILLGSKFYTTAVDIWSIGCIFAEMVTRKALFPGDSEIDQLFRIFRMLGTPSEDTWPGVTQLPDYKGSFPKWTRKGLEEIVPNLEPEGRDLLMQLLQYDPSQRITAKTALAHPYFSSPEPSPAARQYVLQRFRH

Chain of Cyclin-dependent kinase 1 (Homo sapiens) (P06493 whole entry, looked up): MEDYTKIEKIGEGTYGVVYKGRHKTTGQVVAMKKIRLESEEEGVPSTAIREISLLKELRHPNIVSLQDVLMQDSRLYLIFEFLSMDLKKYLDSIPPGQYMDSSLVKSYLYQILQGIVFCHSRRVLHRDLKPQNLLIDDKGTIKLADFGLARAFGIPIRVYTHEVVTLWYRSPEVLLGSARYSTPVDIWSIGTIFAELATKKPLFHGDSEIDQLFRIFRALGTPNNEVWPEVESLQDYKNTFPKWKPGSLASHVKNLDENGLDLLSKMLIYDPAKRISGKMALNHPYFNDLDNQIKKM
Chain of Casein kinase I isoform gamma-3 (Homo sapiens) (Q9Y6M4 whole entry, looked up, canonical isoform): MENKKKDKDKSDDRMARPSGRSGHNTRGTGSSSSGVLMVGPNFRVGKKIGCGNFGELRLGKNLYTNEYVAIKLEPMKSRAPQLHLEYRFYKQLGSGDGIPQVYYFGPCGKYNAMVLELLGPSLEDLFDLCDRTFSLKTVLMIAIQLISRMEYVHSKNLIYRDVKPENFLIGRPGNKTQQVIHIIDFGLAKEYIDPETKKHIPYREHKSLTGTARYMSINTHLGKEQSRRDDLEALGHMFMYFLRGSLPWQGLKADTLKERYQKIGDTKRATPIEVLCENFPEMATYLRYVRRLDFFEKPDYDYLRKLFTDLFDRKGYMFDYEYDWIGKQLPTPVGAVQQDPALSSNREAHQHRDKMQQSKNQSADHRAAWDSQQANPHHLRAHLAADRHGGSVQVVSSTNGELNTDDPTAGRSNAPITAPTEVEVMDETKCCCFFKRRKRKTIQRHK
Chain of Casein kinase I isoform gamma-2 (Homo sapiens) (P78368 whole entry, looked up, canonical isoform): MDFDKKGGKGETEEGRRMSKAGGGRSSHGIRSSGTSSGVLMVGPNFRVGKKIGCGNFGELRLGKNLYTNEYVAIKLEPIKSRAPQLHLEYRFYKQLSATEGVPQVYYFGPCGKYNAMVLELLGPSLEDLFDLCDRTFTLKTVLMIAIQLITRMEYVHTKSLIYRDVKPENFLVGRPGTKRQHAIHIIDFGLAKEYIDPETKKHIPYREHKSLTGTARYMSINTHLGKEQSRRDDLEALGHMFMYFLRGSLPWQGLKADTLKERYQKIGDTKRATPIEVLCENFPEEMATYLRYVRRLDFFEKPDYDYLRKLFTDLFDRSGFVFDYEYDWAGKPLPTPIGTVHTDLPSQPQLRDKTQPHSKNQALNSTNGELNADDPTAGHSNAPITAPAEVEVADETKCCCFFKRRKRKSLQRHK

Compound | inhibition [1] | inhibition [2] | inhibition [3] | inhibition [4] | inhibition [5] | inhibition [6] | inhibition [7] | inhibition [8] | inhibition [9] | inhibition [10]
Nc1nonc1-c1nc2cnccc2n1C1CCCCC1 | 0.45% | -1.94% | 1.85% | 5.2% | 24.5% | 7.81% | 44.6% | 8.62% | 41.5% | 4.5%
CCn1c(-c2nonc2N)nc2c(C#CCN)ncc(OCCCN)c21 | -2.49% | -1.84% | -2.94% | 3.69% | 2.18% | 0.26% | 0.59% | 2.03% | 2.69% | 2.51%
NS(=O)(=O)c1ccc(-c2ccc3c(NC(=O)C4CC4)n[nH]c3c2)cc1 | 1.7% | 0.52% | -0.19% | 0.48% | 5.13% | 2.91% | 13.4% | 2.18% | 5.85% | 2.19%
COc1cccc(-n2ncc3c(N/N=C/c4ccncc4)ncnc32)c1 | 9.79% | 5.28% | 6.59% | 45% | 81.8% | 47% | 76.8% | 24.6% | 65.2% | 12.2%
Cc1cc(-c2ccco2)cc(C)c1/C=C/c1cncc(-c2nn[nH]n2)c1 | 1.08% | 0.9% | 2.3% | 0.87% | 2.16% | 0.49% | 1.75% | 0.38% | 2.54% | -0.91%
NC(=O)c1sc(-n2cnc3cc(C(F)(F)F)ccc32)cc1OCc1ccccc1Br | 0.89% | 1.52% | 1.06% | 0.9% | 4.47% | 0.47% | 2.92% | 0.99% | 3.19% | -1.34%
Fc1ccc(-c2ncn(C3CCNCC3)c2-c2ccnc(Oc3ccccc3)n2)cc1 | 2.3% | -1.46% | 10% | -3.4% | -1.98% | -3.24% | -1.87% | -2.35% | -0.94% | -3.17%
CCn1c(-c2nonc2N)nc2c(C#CC(C)(C)O)ncc(OC[C@@H]3CCCN3)c21 | 2.18% | 0.87% | 3.35% | -0.63% | 0.58% | -1.52% | -0.07% | -0.64% | -0.07% | -0.42%
NS(=O)(=O)c1ccc(N/C=C2\C(=O)Nc3ccc4ncsc4c32)cc1 | 11.1% | 5.65% | 14.4% | 25% | 62.4% | 82.7% | 94.4% | 70.8% | 75% | 75.5%
CCn1c(-c2nonc2N)nc2c(C#CC(C)(C)O)ncc(OCC3CCNCC3)c21 | 0.7% | -1.65% | -0.62% | -0.87% | 4.13% | -0.3% | 4.17% | 6.49% | 9.55% | 7.2%
CCn1c(-c2nonc2N)nc2c(C#CC(C)(C)O)nc(O[C@@H](CN)c3ccccc3)cc21 | 4.43% | -0.48% | 9.88% | 4.13% | 4.92% | 2.07% | 4.12% | 2.92% | 4.27% | 3.62%
COc1cc2c(cc1Nc1nc(Nc3ccsc3C(N)=O)c3cc[nH]c3n1)N(C(=O)CN(C)C)CCC2 | -7.97% | 1.11% | 10.3% | 5.37% | 6.76% | 4.39% | 6.12% | 0.86% | -1.41% | 0.3%
COc1cccc(COc2cc(-n3cnc4ccccc43)sc2C(N)=O)c1 | 1.17% | 0.42% | 1.21% | 0.45% | -0.26% | 0.15% | -0.04% | -0.91% | -0.85% | -1.38%
COc1cc(C=NNc2ncnc3c2cnn3Cc2ccccc2)ccc1O | -3.09% | 0.15% | -1.86% | 3.83% | 14.8% | 0.83% | 0.3% | -0.38% | 6.08% | 0.9%
